# USP30 inh: inhibitors of human USP30 deubiquitinase; Q70CQ3; purified USP30, Ub-rhodamine cleavage fluorescence; inhibition, % at 25 µM; 47,000 tested, 5.3% active; AID 1645860
# USP28 inh: inhibitors of human USP28 deubiquitinase. Q96RU2. purified USP28, Ub-rhodamine cleavage fluorescence, 30 min. inhibition, % at 25 µM. 47,000 tested, 3% active. AID 1645857
# USP10 inh: human USP10 deubiquitinase inhibition. 47,000 tested, 1.1% active. inhibition, % at 20 µM. Q14694. purified USP10, Ub-rhodamine fluorescence, 60 min
# USP8 block: human USP8 deubiquitinase inhibition | 47,000 tested, 4.2% active | inhibition, % at 20 µM | P40818 | purified USP8, Ub-rhodamine cleavage fluorescence, 30 min
# USP17 block: inhibitors of human USP17 deubiquitinase; AID 1645855; inhibition, % at 50 µM; 47,000 tested, 6.5% active; A8MUK1; purified USP17, Ub-rhodamine cleavage fluorescence, 3 h
# A number is an active result; - = inactive; . = not tested or not shown. Compounds with a hit are over-represented: about 14% of the library has one in this group of screens. Cut-off read from the data, not from the text of the source: active = inhibition above about 30%; inactive = the rest.
SMILES,USP30 inh,USP28 inh,USP10 inh,USP8 block,USP17 block
CN(C)C(=O)CNC(=O)c1ccn(-c2ccc3ccc(-c4ccccc4)cn23)n1,-,-,-,-,-
NC(=O)c1ccccc1NC(=O)COc1ccc2c(c1)oc(=O)c1ccccc12,-,-,-,55.2,-
CC(=O)O[C@@H](C/C=C(\C)C(=O)O)[C@@H](C)[C@H]1C[C@H](OC(C)=O)[C@@]2(C)C3=CC[C@H]4C(C)(C)[C@H](OC(C)=O)CC[C@]4(C)C3=CC[C@]12C,101.1,99.9,95.2,92.2,100.2
COc1ccc(Cn2ccc3nc(N4CCOCC4)ncc3c2=O)cc1,-,-,-,-,-
Cc1cccc(NC(=O)CSc2ccc(-c3nc(C)no3)cn2)c1,-,-,-,-,-
O=c1[nH]c(C2CCN(S(=O)(=O)c3ccc(S(=O)(=O)NC4CC4)cc3)CC2)nc2c1nnn2Cc1ccccc1,39,-,-,-,33
O=C(Cn1c(=O)n(CC2CCC(C(=O)NC3CCCC3)CC2)c(=O)c2ccccc21)NCCC1=CCCCC1 (centres undefined),40,-,34,-,50
CCC(O)CNc1ncnc2c1sc1nc(C)c3c(c12)CC(C)(C)OC3 (centres undefined),-,-,-,-,-
Cc1cccc(NC(=O)Cn2c(-c3nc(C)no3)cccc2=O)c1,-,-,-,-,-
NC(=O)c1nc(-c2ccccn2)nc2c1[nH]c(=O)n2-c1ccc2c(c1)OCO2,42.8,-,-,-,42.7
Cc1ccc(NC(=O)COc2cccc(-n3cnnn3)c2)cc1F,-,-,-,-,-
CCN1CCc2c(cccc2-n2nnc(C(=O)NCC3CCCO3)c2C)C1 (centres undefined),-,-,-,-,-
Cc1nc(N2CCCCC2)ncc1-c1cc(=O)[nH]c(Nc2nc(C)c3ccccc3n2)n1,60,-,-,-,66
Cc1ccc(NC(=O)c2ccc(Nc3nnc(C)c4ccccc34)cc2)cc1,-,75.3,-,-,52.1
O=C(Cc1ccccc1)N1CCC(c2nc3c(nnn3Cc3ccc(F)cc3)c(=O)[nH]2)CC1,31,-,-,-,-
CCCCCCCc1cc(O)cc(OC(=O)c2c(CCCCCCC)cc(O)cc2O[C@H]2O[C@H](C(O)CO)[C@@H](O)[C@@H]2O)c1 (some centres undefined),-,83,-,-,40
O=C(Cc1ccccc1)NCCCCc1ccccc1,-,-,-,-,-
O=C(Nc1ccccc1)c1ccc(N2CCCC2)c([N+](=O)[O-])c1,-,-,-,-,-
Cc1nnc(-c2coc(S(=O)(=O)N3CCN(c4ccccc4C)CC3)c2)o1,-,-,-,-,-
O=C(Nc1cccn(Cc2c(Cl)cccc2Cl)c1=O)c1ccccc1[N+](=O)[O-],46,81,-,-,-
c1csc(-c2nc(NCC3CCCO3)c3ccccc3n2)c1 (centres undefined),-,-,-,-,31
CSc1cccc(NC(=O)C2C3C=CC4(O3)C2C(=O)N(CCc2ccccc2)C4C(=O)NC2CCCCC2)c1 (centres undefined),-,-,39.4,56.8,-
CCCCN1CC(C(=O)Nc2ccc(C(=O)Nc3ccc(C(N)=O)cc3)cc2)CC1=O (centres undefined),-,-,41,-,-
CCc1ccc(-c2noc(CNC(c3ccc(F)cc3)C(C)C)n2)cc1 (centres undefined),-,-,-,-,-
O=C(c1ccc(COc2cccc3ccccc23)o1)N1CCC(Cc2ccccc2)CC1,-,-,-,-,68
SMILES,USP30 inh,USP28 inh,USP10 inh,USP8 block,USP17 block
O=C(NCc1cccnc1)[C@H]1CC[C@@H]2[C@@H](CCN2C2CCOCC2)O1,-,-,-,-,-
Cc1ccc(S(=O)(=O)c2c[nH]c3cc(F)ccc3c2=O)cc1F,-,-,-,69,-
Cc1nnsc1C(=O)N1C2CCC(C2)[C@@H]1COc1ccc(F)cc1 (some centres undefined),-,-,-,-,-
CC(C)(C)c1cc(CCC(=O)Nc2c3c(nc4c2CCC4)CCCC3)cc(C(C)(C)C)c1O,77,34,-,-,-
CC(=O)N1c2ccccc2NC2=C(C(=O)CC(c3ccco3)C2)C1c1ccc(Cl)cc1 (centres undefined),-,-,-,43,-
COc1cc2ncn(CC(=O)N[C@@H](Cc3ccccc3)C(=O)O)c(=O)c2cc1OC,-,-,-,-,-
O=c1[nH]c2cc3c(cc2cc1CNCc1ccc2c(c1)OCO2)OCCO3,-,-,-,-,-
COc1cccc(NC(=O)Cn2c(=O)cc(-c3ccccc3)c3c(C)nn(-c4ccccc4)c32)c1,-,-,-,-,-
c1ccc2c(c1)nc(NC1CC1)c1nncn12,-,-,-,-,-
O=S(=O)(Nc1ccc2oc(-c3ccncc3)nc2c1)c1ccccc1,30,32,-,-,55
COc1ccc2sc(NC(=O)NC(=O)c3c(Cl)cccc3Cl)nc2c1,-,-,-,-,-
COc1ccc(C(c2c[nH]c3ccccc23)c2c[nH]c3ccccc23)cc1O,-,-,-,38,-
O=C(c1ccncc1)N1CCN(CC2CC=CCC2)CC1 (centres undefined),-,-,-,-,-
Cc1cc2c(cc1CCc1cc3c(cc1C)OCO3)OCO2,-,-,-,-,-
O=C(C1CN(C(=O)c2cnc3ccccc3n2)c2ccccc2O1)N1CCOCC1 (centres undefined),-,-,-,70,-
O=C(Nc1cc(-c2cccnc2)no1)c1ccc2c(c1)OCO2,-,-,-,-,-
CCN1CCN(CCCNC(=O)c2ccc3c(=O)n(CCc4ccccc4)c(=O)[nH]c3c2)CC1,32,-,-,-,-
Cc1cccc(CNC(=O)Cn2c(=O)c(C)nc3cc(C)c(C)cc32)c1,-,-,-,32,-
Cc1cc2nc(C(C)NC(=O)c3cc(C4CC4)nn3C)cc(=O)n2[nH]1 (centres undefined),36.0,-,-,-,-
O=C(O)C(c1c[nH]c2ccc(OCc3ccccc3)cc12)N1CCN(c2ccccn2)CC1 (centres undefined),-,-,-,-,-
Cn1cc2cccc(NC(=O)c3ccc(F)cc3)c2n1,-,-,-,91,87
CC(C)C(NS(=O)(=O)c1ccccc1)C(=O)OCC(=O)Nc1ccc2c(c1)OCO2 (centres undefined),-,-,-,-,-
Cc1cccc(CC(=O)N2CCN=C2SCc2ccccc2)c1,-,-,-,-,-
CCn1c(COc2ccc3c(c2)OCO3)nnc1SCc1ccc([N+](=O)[O-])cc1,-,-,-,-,-
Cc1cccc(C)c1NC(=O)c1c(C)sc2c(=O)n(C(C)C)cnc12,-,-,-,-,-
CC(=O)Nc1cc(-c2cccc(O)c2)cn2c(-c3cnn(C)c3)cnc12,36,-,-,-,61
O=S1(=O)CCN(Cc2c(F)cccc2F)c2c(F)nc(N3CCOCC3)c(F)c21,-,-,-,93,67
COc1ccc(S(=O)(=O)NC2CC(=O)N(c3ccc(F)cc3)C2)cc1 (centres undefined),-,-,-,-,-
COC1=CC(=O)c2c(O)c(C)c(CC(C)=O)c(O)c2C1=O,-,-,-,-,64

# Bioassay records: PubChem, Buhrlage Lab, Dana-Farber Cancer Institute and Novartis Institutes for BioMedical Research (Cambridge, Mass)
